Results published in ChEMBL document CHEMBL3988442, “University of Dundee, Small-Polar-MMV Screening Library” (2021).
Out of some 48,000 compounds screened, about 13,000 (27%) showed an effect of 50% or more. This is one part of the list.

What follows are compounds tested on Wolbachia pipientis (assay: Anti-Wolbachia Cell-Based Screen). Conditions: 5 µM.
Type: functional
Design: scale not given: in the data most compounds retested in dose-response had high values

SMILES	Percent Effect
CN1CCCC(c2cccc(CCC(=O)NCc3ccccn3)n2)C1 (stereo not given)	93.1%
CNc1nc(C(=O)N2CCCC(CO)(CCCOC)C2)cs1 (stereo not given)	-13.19%
CNC(=O)[C@H]1C[C@@H]2CN(Cc3ccccc3)C[C@H]1O2.O=C(O)C(F)(F)F	106.1%
O=C(O)C(F)(F)F.O=C(c1cnccn1)N1CC[C@@H]2CO[C@@H](CN3CCCC3)[C@@H]2C1	-10.73%
COc1ccc(F)cc1S(=O)(=O)NCCn1cnc(C)cc1=O	77.48%
CN(C)C(=O)C1CN(c2ncccn2)CCN1C (stereo not given)	84.43%
Cc1ccc(N2CCCN(C(=O)C3CCCO3)CC2)nn1 (stereo not given)	135.1%
Cc1ccccc1CN1C[C@@H]2OCC(=O)N(CC(N)=O)[C@@H]2C1	-9.838%
CCc1nc(NC(=O)N(C)Cc2ccoc2)nn1C	2.955%
COc1cccc(CNc2cc(CO)ccc2Cl)c1	-79.64%
CCOc1nc2cnccc2n(CC(=O)NCc2ccco2)c1=O	96.93%
CC(C)n1nc(CN2CCCC2=O)c2c1CN(C(=O)c1ccc[nH]1)C2	104.5%
CCN1CCCC1Cn1ccc2ccc(C(=O)OC)cc2c1=O (stereo not given)	-21.42%
Cc1noc(C)c1CN1CCN(Cc2nc(C3CC3)no2)CC1	-14.96%
O=C(NCC(O)Cc1ccccc1)c1ccc2[nH]c(=O)[nH]c2c1 (stereo not given)	124%
CCOCC1c2c(ncn2C)CCN1C(=O)c1cnc(C)cn1.O=C(O)C(F)(F)F (stereo not given)	107%
CCN(CC)CCC(=O)N1CCc2c(nc(N(C)C)nc2N(C)C)C1	-0.6304%
Cc1cccc(C)c1OCCNC(=O)NC(C)c1nncn1C (stereo not given)	5.116%
Cc1nc(C)n(CC2CCCN2Cc2cn(-c3ccccc3)nn2)n1 (stereo not given)	-1.626%
O=C(COc1ccccc1C(F)(F)F)NCCNC(=O)c1ccccc1	-6.371%
Cc1ncoc1C(=O)N1CCc2[nH]nc(-c3ccc4c(c3)OCO4)c2C1	-5.297%
COc1cccc(N2CCN(CC(O)c3cc(C)sc3C)CC2)c1 (stereo not given)	-7.346%
O=C(NCc1cc(Br)cs1)Nc1cn[nH]c1	79.99%
O=C(CN1C(=O)CCC1=O)N1CCC(S(=O)(=O)Cc2ccco2)CC1	3.229%
NC(=O)C1(CCCc2cccnc2)CCCN(c2ncccn2)C1 (stereo not given)	-4.242%
c1nc2c(c(N3CCCC(Cn4cncn4)C3)n1)CCC2 (stereo not given)	-15.31%
CC(c1nc(C2CC2)no1)N1CCN(Cc2ccccc2)CC1 (stereo not given)	7.857%
COCCNC(=O)CN(C)CCn1nc2ccccn2c1=O	81.18%
O=C(CCc1ccccc1)N1CCn2cc(Cn3cncn3)nc2C1	-11.69%
CCC(Nc1ccc(Oc2ccccc2OC)cc1)C(N)=O (stereo not given)	11.69%
